Test results from the supplement of paper PMC10849652.
The full data set covers some 8,800 targets. This sample favours those with a hit. About 0.5% of all pairs of compound and target were hits. Unmarked numbers belong to inactive results.

Assays:
Experiment in all cases: log2 fold change, soluble protein after heating vs DMSO (PISA); higher = thermal stabilisation; K562 lysate, 10 uM; active = over 0.2 and 3.5 SD of the protein, either way, in both replicates (recomputed)
vemurafenib = compound: CCCS(=O)(=O)Nc1ccc(F)c(C(=O)c2c[nH]c3ncc(-c4ccc(Cl)cc4)cc23)c1F [vemurafenib]
Outline: (§1)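 Pellets of K562 cells were dounce-homogenised in PBS pH 7.4 with 1 mM MgCl2, and the crude extract was held at 1 mg/mL protein for a 30 min treatment with 10 μM compound. Aliquots were heated for 3 min over 48°C-58°C and pooled before NP-40 was added to 0.5% at 4°C. The supernatant from 21,000xg for 90 min was quantified by TMTpro 16plex LC-MS/MS with channel sums equalised. Values are reported from duplicates as log-two fold change in thermal stability relative to solvent controls.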

[1] = compound: CCCS(=O)(=O)Nc1ccc(F)c(C(=O)c2c[nH]c3ncc(Cl)cc23)c1F
Outline: as §1

barasertib = compound: CCN(CCCOc1ccc2c(Nc3cc(CC(=O)Nc4cccc(F)c4)[nH]n3)ncnc2c1)CCOP(=O)(O)O [barasertib]
Outline: as §1

[2] = compound: CC[C@@H]1C(=O)N(C)c2cnc(Nc3ccc(C(=O)NC4CCN(C)CC4)cc3OC)nc2N1C1CCCC1
Outline: as §1

volasertib = compound: CC[C@@H]1C(=O)N(C)c2cnc(Nc3ccc(C(=O)N[C@H]4CC[C@H](N5CCN(CC6CC6)CC5)CC4)cc3OC)nc2N1C(C)C [volasertib]
Outline: as §1

[3] = compound: CCn1c(C(=O)N(C2CC2)C2CC2)cc2c3c(ncn3C)c(Nc3cc(C)n(C)n3)nc21
Outline: as §1

[4] = compound: CCn1cc(-c2ccnc3[nH]c(-c4cccc(CN(C)C)c4)cc23)c(-c2ccc(NC(=O)N(C)C)cc2)n1
Outline: as §1

[5] = compound: CN1CCC(CNc2ccc3ncc(-c4cccc(OC(F)(F)F)c4)n3n2)CC1
Outline: as §1

saracatinib = compound: CN1CCN(CCOc2cc(OC3CCOCC3)c3c(Nc4c(Cl)ccc5c4OCO5)ncnc3c2)CC1 [saracatinib]
Outline: as §1

sotrastaurin = compound: CN1CCN(c2nc(C3=C(c4c[nH]c5ccccc45)C(=O)NC3=O)c3ccccc3n2)CC1 [sotrastaurin]
Outline: as §1

UniProt P19784, sequence (P19784 whole entry, looked up): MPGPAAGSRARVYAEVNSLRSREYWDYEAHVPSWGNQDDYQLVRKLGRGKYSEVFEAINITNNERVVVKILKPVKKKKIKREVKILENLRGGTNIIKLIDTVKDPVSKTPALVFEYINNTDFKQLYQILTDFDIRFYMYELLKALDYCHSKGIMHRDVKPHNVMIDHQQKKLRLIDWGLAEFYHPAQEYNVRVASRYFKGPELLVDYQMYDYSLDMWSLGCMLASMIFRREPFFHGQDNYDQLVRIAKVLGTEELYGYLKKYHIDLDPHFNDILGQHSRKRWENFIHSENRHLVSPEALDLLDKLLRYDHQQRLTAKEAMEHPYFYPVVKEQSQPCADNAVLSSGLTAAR
UniProt O14757, sequence (O14757 whole entry, looked up): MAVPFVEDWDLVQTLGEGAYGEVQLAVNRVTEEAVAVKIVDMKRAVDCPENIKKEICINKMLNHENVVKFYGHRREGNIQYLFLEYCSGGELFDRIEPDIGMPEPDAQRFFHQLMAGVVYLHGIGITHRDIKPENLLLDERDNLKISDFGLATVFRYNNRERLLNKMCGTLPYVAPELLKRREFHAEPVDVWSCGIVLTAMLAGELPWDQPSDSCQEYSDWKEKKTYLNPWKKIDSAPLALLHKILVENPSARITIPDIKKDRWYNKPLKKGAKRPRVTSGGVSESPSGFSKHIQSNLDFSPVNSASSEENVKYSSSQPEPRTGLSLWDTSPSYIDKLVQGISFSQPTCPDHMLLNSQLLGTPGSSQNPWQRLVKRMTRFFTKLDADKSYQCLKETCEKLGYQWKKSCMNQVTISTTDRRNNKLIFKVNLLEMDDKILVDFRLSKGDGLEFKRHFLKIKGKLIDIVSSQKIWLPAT
UniProt P31146, sequence (P31146 whole entry, looked up): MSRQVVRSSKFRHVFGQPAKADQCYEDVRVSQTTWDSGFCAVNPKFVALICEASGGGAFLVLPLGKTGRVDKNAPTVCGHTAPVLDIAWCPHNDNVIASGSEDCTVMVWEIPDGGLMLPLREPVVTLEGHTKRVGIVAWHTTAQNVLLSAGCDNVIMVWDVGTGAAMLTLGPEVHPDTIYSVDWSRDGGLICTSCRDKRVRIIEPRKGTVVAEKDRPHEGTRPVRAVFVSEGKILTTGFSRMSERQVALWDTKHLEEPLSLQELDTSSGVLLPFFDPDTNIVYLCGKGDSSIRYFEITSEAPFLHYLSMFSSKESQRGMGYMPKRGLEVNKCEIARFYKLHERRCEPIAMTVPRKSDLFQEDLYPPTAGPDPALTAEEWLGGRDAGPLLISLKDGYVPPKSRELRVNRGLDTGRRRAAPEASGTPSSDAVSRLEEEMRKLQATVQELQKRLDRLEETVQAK
UniProt Q14746, sequence (Q14746 whole entry, looked up): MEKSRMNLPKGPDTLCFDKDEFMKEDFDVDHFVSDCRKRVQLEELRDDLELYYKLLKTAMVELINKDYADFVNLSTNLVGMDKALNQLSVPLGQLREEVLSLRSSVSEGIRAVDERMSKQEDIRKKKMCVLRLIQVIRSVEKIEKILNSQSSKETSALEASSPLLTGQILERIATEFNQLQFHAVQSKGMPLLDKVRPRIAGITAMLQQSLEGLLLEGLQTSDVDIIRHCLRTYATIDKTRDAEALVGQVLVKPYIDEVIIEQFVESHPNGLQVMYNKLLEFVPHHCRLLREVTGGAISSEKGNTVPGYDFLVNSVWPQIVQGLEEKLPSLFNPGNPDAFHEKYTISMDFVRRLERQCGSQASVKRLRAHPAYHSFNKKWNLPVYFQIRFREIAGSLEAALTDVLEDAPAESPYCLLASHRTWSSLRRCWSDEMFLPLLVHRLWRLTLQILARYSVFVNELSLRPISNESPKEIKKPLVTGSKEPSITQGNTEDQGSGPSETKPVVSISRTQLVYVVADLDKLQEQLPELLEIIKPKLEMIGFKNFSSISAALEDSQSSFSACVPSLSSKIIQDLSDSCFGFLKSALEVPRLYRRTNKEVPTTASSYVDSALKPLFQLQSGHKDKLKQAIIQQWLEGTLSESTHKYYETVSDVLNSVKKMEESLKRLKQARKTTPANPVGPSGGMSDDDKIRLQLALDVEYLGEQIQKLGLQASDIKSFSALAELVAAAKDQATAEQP
UniProt P26374, sequence (P26374 whole entry, looked up): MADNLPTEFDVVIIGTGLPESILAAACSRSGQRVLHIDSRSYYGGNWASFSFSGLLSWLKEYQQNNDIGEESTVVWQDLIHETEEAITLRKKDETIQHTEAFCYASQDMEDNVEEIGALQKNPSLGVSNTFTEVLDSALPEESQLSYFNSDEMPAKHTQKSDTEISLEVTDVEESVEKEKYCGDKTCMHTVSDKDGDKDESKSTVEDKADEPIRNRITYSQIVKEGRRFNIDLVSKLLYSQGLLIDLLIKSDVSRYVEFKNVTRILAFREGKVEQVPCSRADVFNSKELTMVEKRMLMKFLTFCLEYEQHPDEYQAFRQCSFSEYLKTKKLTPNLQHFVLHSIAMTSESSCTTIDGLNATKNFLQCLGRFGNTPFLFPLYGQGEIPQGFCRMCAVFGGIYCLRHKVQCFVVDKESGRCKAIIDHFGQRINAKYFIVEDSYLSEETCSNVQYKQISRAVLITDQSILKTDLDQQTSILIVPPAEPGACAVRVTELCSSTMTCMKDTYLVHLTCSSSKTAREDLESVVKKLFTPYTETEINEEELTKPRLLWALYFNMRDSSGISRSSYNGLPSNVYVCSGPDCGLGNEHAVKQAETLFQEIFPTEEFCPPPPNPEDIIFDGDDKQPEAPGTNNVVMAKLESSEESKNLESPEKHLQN
UniProt P83436, sequence (P83436 whole entry, looked up): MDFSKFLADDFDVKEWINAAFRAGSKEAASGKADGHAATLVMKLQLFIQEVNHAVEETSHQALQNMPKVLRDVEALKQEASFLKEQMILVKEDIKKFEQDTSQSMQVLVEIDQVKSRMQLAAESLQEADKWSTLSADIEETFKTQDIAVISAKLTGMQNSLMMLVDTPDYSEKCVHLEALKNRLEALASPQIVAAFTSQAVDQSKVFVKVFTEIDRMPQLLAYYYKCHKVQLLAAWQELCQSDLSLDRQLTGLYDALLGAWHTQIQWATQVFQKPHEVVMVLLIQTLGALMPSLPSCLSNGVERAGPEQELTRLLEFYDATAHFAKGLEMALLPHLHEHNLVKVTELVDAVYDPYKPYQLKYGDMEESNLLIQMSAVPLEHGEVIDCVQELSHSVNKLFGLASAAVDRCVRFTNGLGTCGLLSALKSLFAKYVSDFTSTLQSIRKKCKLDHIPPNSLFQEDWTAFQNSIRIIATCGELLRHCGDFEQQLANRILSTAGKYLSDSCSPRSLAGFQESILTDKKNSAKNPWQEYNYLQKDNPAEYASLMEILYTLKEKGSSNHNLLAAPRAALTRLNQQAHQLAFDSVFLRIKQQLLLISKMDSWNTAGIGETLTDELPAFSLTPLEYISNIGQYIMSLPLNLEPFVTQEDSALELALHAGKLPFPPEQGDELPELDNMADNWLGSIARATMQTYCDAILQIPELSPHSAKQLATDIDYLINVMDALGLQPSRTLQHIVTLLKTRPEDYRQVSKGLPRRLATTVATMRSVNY
UniProt P48729, sequence (P48729 whole entry, looked up): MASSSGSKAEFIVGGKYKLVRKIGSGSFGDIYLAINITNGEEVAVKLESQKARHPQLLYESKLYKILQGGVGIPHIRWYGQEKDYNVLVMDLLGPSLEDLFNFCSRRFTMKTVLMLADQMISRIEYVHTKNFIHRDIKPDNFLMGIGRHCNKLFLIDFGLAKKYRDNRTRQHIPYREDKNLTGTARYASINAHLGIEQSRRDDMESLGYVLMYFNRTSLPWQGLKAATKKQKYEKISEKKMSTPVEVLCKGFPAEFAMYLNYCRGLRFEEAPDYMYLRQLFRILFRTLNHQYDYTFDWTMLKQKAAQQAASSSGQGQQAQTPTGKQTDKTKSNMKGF
UniProt Q6P3W2, sequence (Q6P3W2 whole entry, looked up): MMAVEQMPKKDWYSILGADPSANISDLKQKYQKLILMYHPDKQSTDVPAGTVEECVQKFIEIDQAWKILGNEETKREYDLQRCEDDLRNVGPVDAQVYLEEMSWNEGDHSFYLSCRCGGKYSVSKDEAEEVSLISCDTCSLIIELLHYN
UniProt Q8WUH1, sequence (Q8WUH1 whole entry, looked up): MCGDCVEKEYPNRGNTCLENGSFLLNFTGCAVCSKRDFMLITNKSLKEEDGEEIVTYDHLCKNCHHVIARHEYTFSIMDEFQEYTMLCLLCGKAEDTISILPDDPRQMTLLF
UniProt P61923, sequence (P61923 whole entry, looked up): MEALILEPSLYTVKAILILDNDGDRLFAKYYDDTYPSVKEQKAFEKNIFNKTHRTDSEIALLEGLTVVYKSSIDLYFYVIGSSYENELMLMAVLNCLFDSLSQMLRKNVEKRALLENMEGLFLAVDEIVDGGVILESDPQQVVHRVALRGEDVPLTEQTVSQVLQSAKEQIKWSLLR
UniProt O96017, sequence (O96017 whole entry, looked up): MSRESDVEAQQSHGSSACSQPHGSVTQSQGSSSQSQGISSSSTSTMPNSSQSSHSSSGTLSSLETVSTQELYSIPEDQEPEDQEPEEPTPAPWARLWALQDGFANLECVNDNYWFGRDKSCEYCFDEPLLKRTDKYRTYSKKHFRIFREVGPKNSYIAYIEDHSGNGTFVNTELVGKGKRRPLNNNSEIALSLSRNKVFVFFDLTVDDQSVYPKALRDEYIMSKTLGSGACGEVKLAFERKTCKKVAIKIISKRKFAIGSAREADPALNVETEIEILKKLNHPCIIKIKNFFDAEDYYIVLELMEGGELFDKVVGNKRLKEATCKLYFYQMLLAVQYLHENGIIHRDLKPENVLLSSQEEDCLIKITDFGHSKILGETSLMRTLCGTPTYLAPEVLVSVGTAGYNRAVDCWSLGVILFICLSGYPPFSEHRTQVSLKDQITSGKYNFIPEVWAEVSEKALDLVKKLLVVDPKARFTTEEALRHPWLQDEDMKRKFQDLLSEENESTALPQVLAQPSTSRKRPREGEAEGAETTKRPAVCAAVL
UniProt Q9H5X1, sequence (Q9H5X1 whole entry, looked up): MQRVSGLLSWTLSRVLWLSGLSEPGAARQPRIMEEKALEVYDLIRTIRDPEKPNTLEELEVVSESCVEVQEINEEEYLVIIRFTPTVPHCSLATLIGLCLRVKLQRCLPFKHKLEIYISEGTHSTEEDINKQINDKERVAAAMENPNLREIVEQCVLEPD

Target | log2 fold change (vemurafenib) | log2 fold change [1] | log2 fold change (barasertib) | log2 fold change [2] | log2 fold change (volasertib) | log2 fold change [3] | log2 fold change [4] | log2 fold change [5] | log2 fold change (saracatinib) | log2 fold change (sotrastaurin)
CLCN3 (UniProt P51790) | -0.096 | -0.076 | 0.014 | -0.178 | -0.025 | 0.034 | 0.009 | 0.004 | 0.01 | -0.017
COG7 (UniProt P83436) | 0.003 | 0.018 | 0.017 | -0.054 | -0.076 | -0.003 | -0.209 | -0.019 | 0.05 | 0.039
DOCK7 (UniProt Q96N67) | 0.045 | 0.021 | 0.027 | -0.057 | -0.01 | 0 | -0.068 | -0.041 | -0.028 | 0.02
COPZ1 isoform 4 (UniProt P61923) | -0.054 | -0.004 | 0.111 | 0.022 | 0.019 | 0.004 | -0.015 | -0.187 | 0.018 | 0.01
CHEK2 (UniProt O96017) | -0.059 | 0.042 | 0.087 | -0.06 | -0.044 | 0.051 | 0.08 | -0.057 | -0.036 | 0
CNOT6L (UniProt Q96LI5) | 0.035 | -0.007 | 0.065 | -0.006 | 0.006 | 0.078 | -0.422 (active) | 0.107 | 0.048 | -0.019
COG4 (UniProt Q9H9E3) | 0.018 | 0.047 | 0.085 | -0.048 | -0.088 | 0.024 | 0.005 | -0.125 | 0.055 | 0.05
CORO1A (UniProt P31146) | -0.021 | -0.001 | 0.013 | 0.025 | -0.035 | 0.11 | -0.113 | 0.021 | -0.169 | -0.007
CSNK2A2 (UniProt P19784) | -0.219 | -0.005 | -0.044 | -0.031 | -0.082 | 0.011 | -0.092 | 0.418 | 0 | 0.023
COG2 (UniProt Q14746) | 0.023 | 0.012 | 0.077 | -0.052 | -0.088 | 0.106 | 0.032 | -0.093 | 0.002 | 0.037
COG3 (UniProt Q96JB2) | 0.004 | 0.012 | 0.041 | -0.056 | -0.071 | 0.042 | -0.038 | 0.012 | 0.046 | 0.008
DDX20 (UniProt Q9UHI6) | -0.058 | 0.018 | 0.011 | -0.087 | -0.061 | 0.036 | -0.037 | -0.094 | 0.036 | 0.004
CLUH, A0A494C0R8 | -0.11 | 0.027 | -0.092 | 0.097 | -0.005 | 0 | 0.59 (active) | -0.047 | 0.03 | 0.051
CKAP5 (UniProt Q14008) | -0.023 | -0.013 | 0.003 | -0.002 | -0.021 | 0.022 | -0.016 | -0.033 | 0.005 | 0.025
CTNND1 isoform 3 (UniProt O60716) | 0.06 | 0.037 | 0.036 | -0.034 | -0.098 | 0.073 | -0.032 | 0.004 | -0.012 | 0.024
CHURC1 isoform 2 (UniProt Q8WUH1) | 0.019 | -0.166 | 0.194 | 0.038 | 0.129 | 0.018 | -0.108 | 0.024 | -0.071 | -0.013
CSNK1A1 (UniProt P48729) | -0.044 | 0.017 | -0.003 | 0.078 | -0.066 | 0.097 | 0.065 | 0.171 | 0.02 | 0.048
COMT (UniProt P21964) | -0.052 | 0.012 | 0.024 | -0.101 | -0.056 | 0.039 | 0.026 | 0.005 | 0.008 | 0.036
CIAO2A (UniProt Q9H5X1) | -0.028 | -0.032 | 0.094 | -0.042 | -0.007 | 0.026 | 0.233 | -0.203 | 0.033 | 0.034
CMPK2 (UniProt Q5EBM0) | 0.026 | 0.048 | 0.155 | 0.018 | 0.015 | -0.03 | -0.001 | 0.007 | 0.006 | -0.019
CLUH (UniProt O75153) | -0.03 | 0.014 | 0.024 | 0.012 | -0.02 | -0.009 | -0.024 | 0.117 | 0.011 | 0.01
DNAJC24 (UniProt Q6P3W2) | 0.141 | -0.038 |  | 0.017 | 0.027 | 0.002 | 0.196 | -0.309 (active) | -0.013 | -0.032
CHML (UniProt P26374) | 0.01 | 0.008 | 0.004 | 0.011 | 0.022 | -0.007 | -0.012 | 0.026 | -0.002 | 0.005
CHEK1 (UniProt O14757) | -0.02 | 0.006 | 0.015 | -0.031 | -0.012 | -0.012 | -0.008 | -0.045 | -0.004 | -0.014
CSTF2 (UniProt P33240) | 0.011 | -0.015 | 0.27 (active) | 0.062 | -0.012 | -0.037 | -0.053 | 0.042 | 0.007 | 0.038
DCTN1 isoform 4 (UniProt Q14203) | 0.07 | 0.089 |  | 0.139 | -0.019 | -0.28 | 0.34 | 0.121 | 0.123 | -0.027
DIAPH1 (UniProt H9KV28) | 0.098 | -0.01 | 0.091 | -0.049 | -0.046 | -0.046 | -0.07 | 0.153 |  | -0.001
CLASP1 (UniProt Q7Z460) | 0.025 | 0.013 | 0.048 | -0.03 | -0.018 | 0.039 | -0.043 | 0.042 | 0.028 | -0.022
